Experimental data reported in ChEMBL document CHEMBL4513216, “Probing the Open Global Health Chemical Diversity Library for Multistage-Active Starting Points for Next-Generation Antimalarials” (ACS Infect Dis, 2020).
In all, about 69,000 compounds went through this assay and about 8,600 (12%) showed an effect of 50% or more. The sample as a whole holds a higher share of strong results than the screen did.

System: Plasmodium berghei
Assay: Screen against P. berghei liver stage (PbLuc), transformed with Luciferase, at 10uM
Format: functional, HepG2
Conditions: tested at 10 uM

Going from `Cc1ccc(N2CCO[C@H]3CN(C(=O)c4cccc(C)n4)C[C@H]32)nn1` to `Cc1cccc(C(=O)N2C[C@@H]3OCCN(c4ncccn4)[C@@H]3C2)n1`, the INHIBITION falls from 53% to 16.6%.

Going from `Cc1ccc(N2CCO[C@H]3CN(Cc4cccs4)C[C@H]32)nn1` to `Cc1ccc(N2CCO[C@H]3CN(Cc4nccs4)C[C@H]32)nn1`, the INHIBITION falls from 88.2% to 25.2%.

Going from `Cc1cccc(C(=O)N2C[C@@H]3OCCN(C(C)C)[C@@H]3C2)n1` to `Cc1ccc(N2C[C@@H]3CN(C(=O)c4ccccc4)CCO[C@@H]3C2)nn1`, the INHIBITION rises from 18.8% to 51.2%.

First: O=C(c1ccccc1)N1CCO[C@@H]2CN(c3ncccn3)C[C@@H]2C1
Second: O=C(c1ccccc1)N1CCO[C@@H]2CN(c3cnccn3)C[C@@H]2C1
The INHIBITION of the first is higher: 48.2% for the first, 37.9% for the second.

Going from `c1ccc(CN2C[C@@H]3OCCN(c4ncccn4)[C@@H]3C2)nc1` to `Cc1ccc(N2CCO[C@H]3CN(Cc4ccccn4)C[C@H]32)nn1`, the INHIBITION rises from 38.1% to 50.9%.

Compared with `Cc1ccc(N2CCO[C@H]3CN(Cc4cccnc4)C[C@H]32)nn1`, `Cc1ccc(N2CCO[C@H]3CN(Cc4ccncc4)C[C@H]32)nn1` is higher in INHIBITION: -12% for the first, 22.7% for the second.

Compared with `CC(=O)NC[C@]1(O)CCN(C(=O)c2ccc(F)c(Cl)c2)C[C@H]1O`, `C/C=C(\C)CN1C[C@@H](NC(=O)c2ccc(O)c(Cl)c2)C[C@H]1C(=O)NCC` is higher in INHIBITION: 18.9% for the first, 22.4% for the second.

Compared with `O=C1COC2(CCN(Cc3cccnc3)CC2)CN1c1ccccc1`, `c1ccc(OCCN2CCCCC2Cn2cncn2)cc1` (stereo unspecified) is lower in INHIBITION: 48.4% for the first, 40.9% for the second.

First: C[C@@]1(O)CCN(C2CCOCC2)C[C@H]1n1ccc(=O)[nH]c1=O
Second: CN1CC(=O)N(c2cccc(F)c2)CC12CCN(S(=O)(=O)C1CC1)C2 (stereo unspecified)
The INHIBITION of the first is higher: 10.95% for the first, 5.44% for the second.

Going from `Clc1ccc(Cc2nc(CNCCn3cccn3)cs2)cc1` to `CCCc1cnc(C)nc1N1CCC(Cc2ccc(CO)cc2)C1` (stereo unspecified), the INHIBITION rises from 16.6% to 75%.

First: CCc1nn(C)c(Cl)c1CN(CC)Cc1cnn(CC)c1
Second: CCCc1cnc(C)nc1N1CCC(Cn2cc(CN(C)C)nn2)CC1
The INHIBITION of the first is lower: -21.9% for the first, -16.1% for the second.

Going from `COC(=O)Cn1c(C)cc(=O)c2cc(F)ccc21` to `CC(=O)Cn1c(C)cc(=O)c2cc(F)ccc21`, the INHIBITION rises from 71.3% to 82.4%.

First: O=C(O)Cn1ccc(=O)c2cc(F)ccc21
Second: COC(=O)CCn1ccc(=O)c2cc(F)ccc21
The INHIBITION of the first is higher: 25.3% for the first, 6.34% for the second.

Compared with `Cc1cc(=O)c2cc(F)ccc2n1CC(=O)O`, `Cc1ccc2c(c1)c(C)cc(=O)n2CC(=O)O` is lower in INHIBITION: 71.3% for the first, 10.775% for the second.

First: COC(=O)Cn1ccc(=O)c2ccc(OC)cc21
Second: Cc1cc(C)n(C2CN(C(=O)Cn3c(C)cc(=O)c4ccccc43)C2)n1
The INHIBITION of the first is lower: -20% for the first, 29.1% for the second.

Going from `CC(=O)c1c(O)n(C)c2ccc(F)cc12` to `Cc1nc(C)c(C(=O)N2CCc3cc(F)ccc3C2C)o1` (stereo unspecified), the INHIBITION rises from 5.75% to 52.6%.

Compared with `CNC(=O)c1ccc(C2CN(C(=O)c3c[nH]nc3C)CCO2)nc1` (stereo unspecified), `CCc1cnc(C)nc1N1CCC(Cc2cccc(C(=O)O)c2)C1` (stereo unspecified) is higher in INHIBITION: -20.2% for the first, 47.2% for the second.

Compared with `O=C(NC1CCN(c2ccccc2Br)C1)c1c[nH]nn1` (stereo unspecified), `CCCc1cc(N2CCC(Cc3cccc(C(N)=O)c3)C2)nc(C)n1` (stereo unspecified) is lower in INHIBITION: 34.2% for the first, 5.67% for the second.

Going from `CS(=O)(=O)NCC1CCCN(C(=O)Nc2cccc3ccccc23)C1` (stereo unspecified) to `CC(C)C(NC(=O)Cc1ccccc1)C(=O)NCc1ccc(O)nc1` (stereo unspecified), the INHIBITION rises from -31.3% to 0.991%.

Going from `CC(C)(C)c1nnc(CN2CCCC2Cn2cncn2)o1` (stereo unspecified) to `C=c1ncsc1=C1NN=C(C2CCCN2C(=O)CCn2ccc(C)n2)O1` (stereo unspecified), the INHIBITION falls from 32.707% to 21.95%.

Going from `NC(=O)c1cnc(NC2CC2)nc1CCNC(=O)CC1CCCC1` to `CCOC(=O)CCCNC(=O)CN1CCN(c2ncccn2)CC1`, the INHIBITION falls from 31.3% to 1.81%.

Compared with `CCOC(=O)CNC(=O)N1CCN(c2ncccn2)CC1`, `O=C(NCc1cc[nH]n1)N1CCN(c2ncccn2)CC1` is lower in INHIBITION: 63.5% for the first, 33.3% for the second.

Compared with `Cn1c(C(=O)NC(Cc2ccsc2)c2cccnc2)cc(=O)n(C)c1=O` (stereo unspecified), `CCCc1cnc(C)nc1N1CCC(Cc2cccc(C(N)=O)c2)C1` (stereo unspecified) is higher in INHIBITION: -12.3% for the first, 52.2% for the second.

First: C/C=C(\C)CN1C[C@H](NC(=O)c2cnc(O)cn2)C[C@H]1C(=O)NCC
Second: C/C=C(\C)CN1C[C@@H](NC(=O)c2ccc(F)c(F)c2)C[C@H]1C(=O)NCC
The INHIBITION of the first is lower: -7.17% for the first, 52% for the second.

Compared with `CCCC(C)N(C)C(=O)c1nc(S(C)(=O)=O)n2ccccc12` (stereo unspecified), `CCCc1cnc(C)nc1N1CCC(Cn2cc(C(C)O)nn2)CC1` (stereo unspecified) is higher in INHIBITION: -8.95% for the first, 17.5% for the second.

Going from `Cc1nc(C)c(C(=O)N2CCc3ccc(F)cc3C2C)o1` (stereo unspecified) to `Cc1nc(C)c(C(=O)N2Cc3cc(F)ccc3CC2C)o1` (stereo unspecified), the INHIBITION rises from -11.6% to -9.17%.

Going from `Cc1nn(C)c(C)c1CN(C)CC1(O)CCCN(C)C1` (stereo unspecified) to `CCCc1cnc(C)nc1N1CCC(F)(F)CC1`, the INHIBITION falls from 5.18% to -40.6%.

Going from `CCCc1cnc(C)nc1N1CCC(Cn2cc(CO)nn2)CC1` to `CCCc1cnc(C)nc1N1CCC2(CCCO2)CC1`, the INHIBITION falls from 50.2% to 13.1%.
